From PubChem BioAssay AID1986 (Sanford-Burnham Center for Chemical Genomics, 2009)
In all, about 290,000 compounds went through this assay and about 890 (0.31%) were called active. The sample holds actives, similar compounds and a random draw of the others, so the mix is not that of the screen. No stated cut-off is given here; in the data, active means inhibition mostly above about 52% (no sharp cut-off); inactive means mostly below about 76%.

Test: inhibitors of HIV fusion peptide binding, primary screen, biochemical, uHTS, fluorescence dequenching (AID 1986)
Settings: cell-free peptide binding, 30 min, stronger effect = higher value
[1] = measured here: repeat confirmation average inhibition, at 18.6 µM

Compound | inhibition (at 20 µM) | inhibition [1]
Cc1nn(-c2ccc3ccccc3c2)c(=O)c2ccccc12 | 0% (inactive) | –
COc1ccc(N2CC(C(=O)NCCc3c[nH]c4ccccc34)CC2=O)cc1 (stereo unspecified) | 0.2% (inactive) | –
Cc1ccc(N2C(=O)/C(=C\c3ccco3)SC2=S)cc1 | 71.5% (inactive) | -1.2%
CCN1C(=O)/C(=C\c2cn(-c3ccccc3)nc2-c2cccnc2)SC1=S | 3.5% (inactive) | –
N#Cc1c(N)sc2c1CCCCCC2 | -2% (inactive) | –
O=C(CNC(=O)c1ccco1)OCC(=O)c1ccc([N+](=O)[O-])cc1 | -0.7% (inactive) | –
O=C(OCCN1C(=O)c2cccc3c(N4CCOCC4)ccc(c23)C1=O)c1cc(Cl)cc(Cl)c1 | 88.8% (active) | –
Cc1ccc(S(=O)(=O)CCSc2cccc(C(=O)Nc3ccccc3C(=O)O)c2)cc1 | 51.2% (active) | –
O=[N+]([O-])c1ccc(/C=N\NS(=O)(=O)c2ccc(F)cc2)o1 | 1.3% (inactive) | –
CN(Cc1cc(=O)n2ccsc2n1)Cc1nc2ccccc2c(=O)[nH]1 | -1.5% (inactive) | –
CCOc1cc(NC(=S)NCCCN2CCOCC2)c(OCC)cc1NC(=O)c1cccs1 | -2.2% (inactive) | –
COc1ccc(NC(=O)c2ccccc2OCc2c(C)noc2C)cc1OC | 2.3% (inactive) | –
O=C(NC(=S)Nc1ccc2oc(=O)ccc2c1)c1ccccc1F | -0.2% (inactive) | –
N#CC1CC(c2ccc([N+](=O)[O-])cc2)=NN1c1ccc([N+](=O)[O-])cc1 (stereo unspecified) | 83.7% (active) | –
COc1ccc(CNCCCC(=O)Nc2c(Cl)ccc(C)c2Cl)cc1OC | -0.3% (inactive) | –
N/C(=N\NC(=O)c1cccs1)c1cc2ccccc2oc1=O | 1.8% (inactive) | –
CC(C)OCCCNC(=O)NC12CC3CC(CC(C3)C1)C2 | 1.1% (inactive) | –
C=CCN1C(=O)/C(=C/c2ccccc2)S/C1=N/c1nccs1 | 1.5% (inactive) | –
CCOc1ccc(C2C(C(=O)c3ccc(C)o3)=C(O)C(=O)N2Cc2cccnc2)cc1 (stereo unspecified) | -3.1% (inactive) | –
O=C1NN(c2cccc(Br)c2)C(=O)/C1=C/c1ccc(-c2cc([N+](=O)[O-])ccc2O)o1 | 56.9% (active) | –
O=C(OCCN1C(=O)c2cccc3c(N4CCOCC4)ccc(c23)C1=O)c1cccc(Cl)c1 | 151% (inactive) | –
CCOC(=O)/C(=C/C=C1\Sc2ccccc2N1CC)C(C)=O | 114% (active) | 145%
Cc1cc2c(cc1S(=O)(=O)N(C)Cc1ccccc1)OCC(=O)N2 | -2% (inactive) | –
O=C1NC(=S)N(C(=O)c2ccc(F)cc2)/C1=C/c1ccccc1 | 79% (inactive) | 19.2%
O=C(O)c1ccccc1-c1ccc(/C=C2\SC(=O)N(c3ccccc3)C2=O)o1 | 11% (inactive) | –

Compound | inhibition (at 20 µM) | inhibition [1]
COc1ccc(C(=O)C2CCCN(C(=O)c3csc(C(C)=O)c3)C2)c(C)c1 (stereo unspecified) | 1.4% (inactive) | –
CCOc1cc(CNCCCN2CCOCC2)cc(Br)c1OCc1ccccc1Cl | 0.9% (inactive) | –
Cc1nn(CC(=O)N2CCCC2)c(=O)c2nn(-c3ccccc3)c(C)c12 | 0.3% (inactive) | –
Nc1nc(-c2ccco2)c(-c2ccco2)s1 | 1.2% (inactive) | –
Cn1cc(/C=C2\SC(=S)N(NC(=O)c3ccccc3)C2=O)c2ccccc21 | 122% (inactive) | 17.7%
CN(c1ccccc1)c1ccc(/C=C(\CCC(=O)O)c2nc3ccccc3s2)cc1[N+](=O)[O-] | 65% (active) | –
O=[N+]([O-])c1cccc(-c2noc(-c3ccco3)n2)c1 | -2.4% (inactive) | –
O=C(O)COc1ccc(/C=C2\SC(=Nc3ccccc3)N(c3ccccc3)C2=O)cc1 | 36.9% (inactive) | –
COc1ccccc1C(CNc1nc(C(F)(F)F)nc2ccccc12)N(C)C (stereo unspecified) | 1.8% (inactive) | –
O=C(CCCCCN1C(=O)c2ccccc2C1=O)Nc1ccc(C(=O)O)cc1 | -1% (inactive) | –
O=C(/C=C\c1ccco1)c1ccc(NC(=O)c2ccco2)cc1 | 58.2% (inactive) | 3%
COC(=O)c1ccc(C(=S)NCC2(N(C)C)CCCCC2)cc1 | -0.5% (inactive) | –
CN1C(=O)/C(=C\c2ccc(N(C)C)cc2)OC1=S | 78.5% (active) | 83.9%
Clc1ccccc1/C=N/NC1=Nc2cccc3cccc1c23 | 51.2% (active) | –
Cc1ccc(/C=C2/NC(=O)N(Cc3ccccc3F)C2=O)s1 | 64% (active) | 72.6%
CSC1=NSC2=NC(=O)/C(=C/c3coc4ccc(O)cc4c3=O)C(=N)N12 | 57.5% (active) | –
Cc1cc(CSc2ccccc2)ccc1NC(=O)c1ccc(Cl)c([N+](=O)[O-])c1 | 1.8% (inactive) | –
COc1cc(/C=C2\C(=O)ON=C2c2ccccc2)cc(Cl)c1O | 45.2% (inactive) | –
Nc1c(C2=NCCO2)nnn1Cc1ccccc1 | -0.3% (inactive) | –
O=C(N/N=C/c1cccs1)/C(=C/c1ccccc1)NC(=O)c1ccccc1 | 1.7% (inactive) | –
Cc1cc(C)c(C)c(N=Nc2nc3ccccc3n2C)c1C | -5.2% (inactive) | –
O=c1c(Cl)c2oc3ccccc3nc-2c2ccccc12 | 50.8% (active) | –
O=C(CCCl)Nc1cc(SCCO)cc([N+](=O)[O-])c1 | 0.1% (inactive) | –
O=C(NC1CCc2ccccc21)c1cc(COc2c(F)cccc2F)on1 (stereo unspecified) | 0.3% (inactive) | –
Cc1cc(Sc2nc(N)ncc2[N+](=O)[O-])ncn1 | -1.5% (inactive) | –

Compound | inhibition (at 20 µM) | inhibition [1]
COc1cc(/C=C2\SC(=Nc3ccccc3)N(Cc3ccco3)C2=O)ccc1OC(C)C(=O)O (stereo unspecified) | 34.6% (inactive) | –
CCN(CC)c1ccc2cc(/C(N)=N/NC(=O)c3cccs3)c(=O)oc2c1 | 99.5% (active) | 53.8%
COC(=O)c1cc2ccccc2c(-c2c(OC)c(C(=O)OC)cc3ccccc23)c1OC | -0.9% (inactive) | –
O=S(=O)(Cc1ccccc1)NCC1CCCO1 (stereo unspecified) | -2.7% (inactive) | –
CCOC(=O)/C(C#N)=C\c1ccc(N2CCN(C)CC2)cc1 | 4% (inactive) | –
O=[N+]([O-])c1c(NCCO)cc(N2CCC3(CC2)OCCO3)c2nonc12 | -2.2% (inactive) | –
O=C(NCCCn1ccnc1)C(=O)Nc1ccccc1 | 0.2% (inactive) | –
O=C(Nc1nc(-c2ccccc2)cs1)c1ccccc1F | 0% (inactive) | –
Cc1nc2c(C(=O)NCc3ccccc3Cl)c[nH]n2c(=O)c1Cl | 49.3% (inactive) | –
Cc1ccc([N+](=O)[O-])cc1S(=O)(=O)Nc1ccc(C(=O)N(C)C)cc1 | -0.4% (inactive) | –
CCOc1cc(CN2CCCC(N3CCc4ccccc4C3)C2)ccc1O (stereo unspecified) | -0.5% (inactive) | –
COc1ccc(/C=C2\N=C(c3ccc(C)cc3)OC2=O)cc1 | 1.1% (inactive) | –
C/C=C\C=C/C(=O)Nc1cccc(C2=NOC3(C2)C[C@H](C(N)=O)N(C(=O)c2ccc(OC)cc2)C3)c1 (stereo partly specified) | 5.2% (inactive) | –
COC(=O)C1=C(C)N(C)C(=O)NC1c1c(OC)ccc2ccccc12 (stereo unspecified) | -0.6% (inactive) | –
Nc1c(C(=O)NC2CC2)sc2nc3c(c(-c4ccco4)c12)CC/C3=C/c1ccco1 | 64.6% (inactive) | 21.7%
Cc1c(NC(=O)c2c(F)cccc2F)c(=O)n(-c2ccccc2)n1C | 0.4% (inactive) | –
Clc1ccc(-c2cnn3c(-c4ccncc4)ccnc23)cc1 | -1.1% (inactive) | –
COc1ccc(S(=O)(=O)/N=C2/NC(=O)/C(=C/c3ccco3)S2)cc1 | 70.3% (inactive) | 9.9%
O=C(O)c1cccc(NC(=S)N/N=C/c2ccccc2OCc2ccc(Br)cc2)c1 | 65.6% (active) | –
Cc1ccc(/C=C/c2nc3sc(C(=O)O)c(C)c3c(=O)[nH]2)cc1[N+](=O)[O-] | 73% (active) | –
CN(C)c1ccc(/C=C2\SC(=O)N(CC(O)Cn3c4ccccc4c4ccccc43)C2=O)cc1 (stereo unspecified) | 120% (active) | –
CCN(CC)c1ccc(/C=N/n2c(C)nc3ccccc3c2=O)cc1 | -0.4% (inactive) | –
Cc1ccc(C(=O)Nc2ccc(Oc3ccc(C(=O)O)c(C(=O)O)c3)cc2)cc1C | 17.4% (inactive) | –
Cc1cccn2c(=O)c3cc(C(=O)NCCCOC(C)C)sc3nc12 | 1% (inactive) | –
CC(C)(C)c1ccc(NC(=S)NCCc2ccccn2)cc1 | -0.5% (inactive) | –

Compound | inhibition (at 20 µM) | inhibition [1]
N#Cc1ccc2ccn(CC(=O)NCc3ccccc3)c2c1 | -1.6% (inactive) | –
O=C(O)CCCNc1cc(N2CCC3(CC2)OCCO3)c2noc3c2c1C(=O)c1ccccc1-3 | 58.7% (active) | –
O=C(Nc1ccccc1)c1ccc(NCCc2ccccc2)c([N+](=O)[O-])c1 | 147% (inactive) | –
NC(=S)Nc1ccc(Cl)cc1Cl | -1.7% (inactive) | –
CCCN(CCC)c1nc2c(C)cccn2c(=O)c1/C=C1/SC(=S)N(Cc2ccco2)C1=O | 49.5% (inactive) | –
COc1cc(/C=C(/C#N)c2nc3ccccc3[nH]2)ccc1OC(=O)c1ccco1 | 0.5% (inactive) | –
O=C1c2cccc3c(N4CCCCC4)ccc(c23)C(=O)N1c1cccc(O)c1 | 148% (inactive) | –
O=C(NCCCCc1ccccc1)c1cccc([N+](=O)[O-])c1 | 0.7% (inactive) | –
COc1ccc(Cc2noc(-c3ccccc3)n2)cc1OC | 61.8% (active) | –
Cc1nc(SCc2ccccc2)[nH]c(=O)c1CC(=O)OCC(C)C | 0.8% (inactive) | –
Cc1ccccc1-c1cc(=O)c2c(O)cccc2o1 | -1.7% (inactive) | –
COc1ccccc1/C=C/C=C1\Oc2c(ccc(O)c2CN(C)C)C1=O | 146% (inactive) | –
O=S(=O)(Nc1ccc(-c2csc(-c3ccccc3)n2)cc1)c1ccc(F)cc1 | 0% (inactive) | –
O=[N+]([O-])c1cc(Cl)cc(/C=N/Nc2nc3ccccc3s2)c1O | 31.5% (inactive) | –
O=C(Cc1cccs1)N/N=C/c1ccco1 | 5% (inactive) | –
COc1ccc(OC)c(/C=C2\N=C(c3ccccc3)OC2=O)c1 | 60.8% (active) | –
Cc1cccc(N=C2NC(=O)S/C2=C\c2ccco2)c1 | 71.9% (active) | –
O=[N+]([O-])c1ccc(/C=C/C2=NN(c3ccccc3)C(c3ccco3)C2)cc1 (stereo unspecified) | 35% (inactive) | –
CC1(C)Cc2nc3sc4c(N5CCCC5)nnnc4c3cc2CO1 | 0.1% (inactive) | –
O=C(c1cc(-c2ccco2)nn1-c1cccc(Cl)c1)N1CCCCC1 | 15% (inactive) | –
CCN(CC)C(=O)Cn1c(C)c(/C=C/c2cc[n+](C)cc2)c2ccccc21 | 115% (active) | 54.5%
CCOC(=O)c1c(-c2ccc(C)cc2)csc1NC(=O)/C(C#N)=C/c1ccc(O)c(OC)c1 | 95% (inactive) | 7.7%
COc1cc(/C=C(\C#N)c2nc3ccccc3[nH]2)cc(OC)c1O | 69.9% (active) | –
CC(C)(C)c1ccc(OC(=O)N2CCOCC2)cc1 | 1.1% (inactive) | –
